Experimental data reported in PubChem BioAssay AID1117319 (Southern Research Institute, 2015).
Several values for one entry are separate records, joined by “and”; a condition that tells them apart may be missing. Identical values can stand only once. Out of some 260,000 compounds screened, about 1,500 (0.58%) were called active. About 5% were inconclusive and are not listed. Not all results are given here. Results with a measured potency or affinity are listed apart. Unmarked numbers belong to inactive results.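 The calls were made as follows: active = inhibition above a set limit at one or more doses, reproduced on every date tested; inconclusive = results disagree between test dates, or hit never tested in dose response; inactive = the rest.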

Biological target: Virion infectivity factor (Human immunodeficiency virus type 1 group M subtype B (isolate BH10)) + Virion infectivity factor (Human immunodeficiency virus type 1 group M subtype B (isolate BRU/LAI)) + Virion infectivity factor (Human immunodeficiency virus type 1 group M subtype B (isolate PCV12)) + Virion infectivity factor (Human immunodeficiency virus type 1 group M subtype B (isolate HXB2)) + DNA dC->dU-editing enzyme APOBEC-3G (Homo sapiens) (UniProt P69720+P69721+P69722+P69723+Q9HC16)
Test: inhibitors of Vif binding to APOBEC3G peptide, primary screen, biochemical, TR-FRET, GST-Vif 1-94, biotin-A3G peptide, dose response retest (AID 1117319);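 also: Vif residues 1-94 fused to GST binding biotinylated APOBEC3G peptide 110-148; 0% = full assay without inhibitor and 100% = GST in place of GST-Vif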
Conditions: active compounds read high

SMILES | inhibition
Cc1cc(C(=O)Nc2ccccc2Cc2ccccc2)no1 | -1.05%
CCOC(=O)c1c(NC(=O)c2cccs2)sc(C)c1CC | -1.19%
Cc1sc(NC(=O)c2cccs2)c(C(=O)OC(C)C)c1C | 2.47%
O=C(O)/C(=C/c1ccc(Cl)c([N+](=O)[O-])c1)c1ccc(S(=O)(=O)N2CCCCC2)s1 | 19.6%
COc1c(C)cc(C(=O)C2CCCN(C(=O)c3cc(C)nc(C)n3)C2)cc1C (stereo unspecified) | -12.6%
CCc1cccc(NC(=O)CN(C)S(=O)(=O)c2cccc3cccnc23)c1 | 5.83%
COc1c(O)cc2c(c1O)C(=O)CC(c1ccccc1)O2 (stereo unspecified) | 2.35%
COc1cc(O)c(CCO)c2c1C(=O)C[C@@H](C)O2 | 1.87%
O=C(NCc1cccnc1)c1ccc(CS(=O)(=O)Cc2ccc(Cl)cc2)o1 | 21.4%
Cc1noc(C)c1S(=O)(=O)N1CCC(C(=O)NC2CCN(Cc3ccccc3)CC2)CC1 | 28.3%
CCc1cccc(NC(=O)C2CCN(S(=O)(=O)c3c(C)noc3C)CC2)c1 | -1.11%
CCCCn1c(SCC(=O)c2ccc(OCC)cc2)nc2cc(S(N)(=O)=O)ccc21 | 3.73%
COc1ccc(NC(=O)CCCCCN2C(=O)CCC2=O)cc1Cl | -2.09%
CN1CC(=O)N(CC(=O)Nc2ccc(Cl)c(C(F)(F)F)c2)C1=O | -5.66%
O[C@H]1C[C@H](c2ccccc2)N(CC2CCCCC2)C[C@@H]1n1cc(C2CC2)nn1 | -3.24%
Cc1ccccc1N(C(=O)Cn1nnc2ccccc21)C(C(=O)NCc1ccco1)c1ccncc1 (stereo unspecified) | -7.73% and -2.99%
Cc1ccc(C)c(N(C(=O)Cn2nnc3ccccc32)C(C(=O)NCc2ccco2)c2ccncc2)c1 (stereo unspecified) | -2.7%
CC(C)Oc1ccc(N2CC(C(=O)Nc3ccccc3C(=O)NC3CC3)CC2=O)cc1 (stereo unspecified) | -13%
Cc1ccc2[nH]c(=O)c(C3=NN(C(=O)CCC(=O)O)C(c4cccs4)C3)c(-c3ccccc3)c2c1 (stereo unspecified) | 2.41%
COC(=O)C(CC(=O)c1ccc(Cl)cc1)c1ccc(C(C)C)cc1 (stereo unspecified) | 10.5%
O=C(CCCl)N(Cc1nc2ccccc2c(=O)[nH]1)Cc1cccs1 | -7.06%
CC(C)NC(=O)N(Cc1ccccc1)Cc1cccs1 | -1.49%
CN(CC(=O)Nc1cccc(F)c1)C(=O)c1ccccc1OCCOc1ccccc1 | 2.96%
O=C(NNC(=O)c1ccccc1C(=O)O)c1cc2ccccc2o1 | 19%

SMILES | inhibition
O=C(NNC(=O)c1cc2ccccc2o1)c1ccc(F)cc1 | -2.65%
CC(=O)Nc1ccc(NC(=O)c2ccc(-c3ccc([N+](=O)[O-])cc3)o2)cc1 | -7.43%
C=CCNC(=O)c1ccc(-c2ccc([N+](=O)[O-])cc2)o1 | 16.1%
CC1CCN(c2ccccc2NC(=S)NC(=O)C(C)(C)C)CC1 | -4.59%
COc1ccc2c(CC(=O)NNC(=O)c3cccs3)coc2c1 | 5.01%
CCCC(C(=O)NC(C)(C)C)N(Cc1ccccc1)C(=O)c1snc(C(N)=O)c1N (stereo unspecified) | 3.36%
Cc1nn(Cc2ccc(Cl)cc2Cl)c(C)c1NC(=O)c1nn(C)cc1Cl | -2.6%
O=C(CCc1ccccc1)Nc1ccc(NS(=O)(=O)c2ccccc2)cc1 | 0.68%
Cc1c[n+]([O-])cc(C)c1[N+](=O)[O-] | -3.91%
O=C(CCN1CCN(CCO)CC1)Nc1ccc(OCc2ccccc2)cc1 | -0.21%
c1cc2c(cc1CN1CCOCC1)OCO2 | 11.3%
CC1(C)CC(=O)C2=C(C1)NCN(Cc1ccccc1)C2 | 0.39%
O=C(OCC(=O)N1CCCC1)c1c2c(nc3ccccc13)CCCCC2 | -4.27%
NNC(=O)C1C(O)CCC2CN3CCc4c([nH]c5ccccc45)C3CC21 (stereo unspecified) | -9.7%
C[C@@H]1ON(C)[C@H]2C[C@H]3c4[nH]c5ccccc5c4CCN3C[C@@H]12 | -1.4%
Cc1ccnc(NS(=O)(=O)c2cc([N+](=O)[O-])ccc2C)c1 | -2.19%
Cc1ccc(C2=N/C(=C\c3ccc(F)cc3)C(=O)N2)cc1 | -3.34%
COc1ccc(/C=C2\N=C(c3ccccc3Cl)NC2=O)cc1 | 3.99%
Brc1cccc(-c2nnco2)c1 | -2.5%
O=c1/c(=C/c2ccco2)sc2n1CN(c1cccc(Br)c1)CN=2 | 32.9%
O=C(CCc1nc2ccccc2c(=O)[nH]1)OCc1ccc(-c2ccccc2)cc1 | -13.5%
CCc1ccc2c(c1)C(=O)CCC2 | -0.54%
O=C(CN1CCCCC1)NCCNC(=O)CN1CCCCC1 | -5.6%
Cc1ccc2c(c1)c1c3n2CCN(C(=O)CN2CCN(C)CC2)C3CCC1 (stereo unspecified) | -1.2%

SMILES | inhibition
Cc1ccc2c(c1)c1c3n2CCN(C(=O)C2CC2)C3CCC1 (stereo unspecified) | 14.1%
COC(=O)c1ccc2c(c1)SC1=C(CCCC1=O)N2 | 20.1%
CNCc1ccccc1OCc1ccc(F)cc1 | -4.9%
CCC(C)[C@@H](C(=O)Nc1ccc(OC)c(OC)c1)N1Cc2ccccc2C1=O (stereo partly specified) | 3.88%
CC(C(=O)Nc1ccc2c(c1)OCCO2)N1Cc2ccccc2C1=O (stereo unspecified) | 7.84%
N#CC(C(N)=O)=C1CCC2(CC1)OCCCCO2 | 3.27%
N#C/C(C(N)=O)=C1/CCc2ccccc2N1 | -2.65%
C[C@@H]1CCCCO[C@H](CN(C)Cc2ccc(C(F)(F)F)cc2)[C@@H](C)CN([C@H](C)CO)C(=O)c2cc(NS(=O)(=O)c3cn(C)cn3)ccc2O1 | -0.57%
Cc1noc(C)c1S(=O)(=O)Nc1ccc2c(c1)C(=O)N([C@@H](C)CO)C[C@@H](C)[C@@H](CN(C)CC1CCCCC1)OCCCC[C@@H](C)O2 | 2.32%
CCOC(=O)c1c(C)nc(C)c(C(=O)OCC)c1-c1cccc(N)c1 | -1.65%
CC(C)n1c(SCC(=O)Nc2nc3ccccc3s2)nc2c1c(=O)n(C)c(=O)n2C | 10.6%
NS(=O)(=O)c1cc(Br)c2c(c1)S(=O)(=O)NCN2 | -0.53%
CCOC(=O)N1CCC(N(CCN(C)C)C(=S)Nc2cccc(Cl)c2C)CC1 | -1.98%
O=C1NN(c2ccccc2)C(=O)/C1=C/c1ccc(-c2ccc(Cl)c(C(=O)O)c2)o1 | -2.97%
Cc1ccc(N2NC(=O)/C(=C/c3ccc(-c4ccc(Cl)c(C(=O)O)c4)o3)C2=O)cc1 | 0.99%
CCOc1ccc2[nH]c(=O)c(CN(CCO)C(=O)c3ccc(OC)c(OC)c3)cc2c1 | -0.38%
CCN(C(=O)COC(=O)c1cnc(C)cn1)c1c(N)n(Cc2ccccc2)c(=O)[nH]c1=O | 2.12%
O=c1cc(-c2ccc(O)cc2)oc2cc(O[C@@H]3O[C@H](CO)[C@@H](O)[C@H](O)[C@H]3O[C@@H]3OC[C@](O)(CO)[C@H]3O)cc(O)c12 | 6.15%
COc1c(O)cc2oc(-c3ccc(O)cc3)cc(=O)c2c1O | 19.4%
O=c1cc(-c2ccc(O)c(O)c2)oc2cc(O)cc(O)c12 | 15.6%
O=c1cc(-c2ccc(O)c(O)c2)oc2ccc3ccccc3c12 | 10.7%
COc1ccc(CNC(=O)CCC(=O)N2CCN(S(=O)(=O)c3cc([N+](=O)[O-])ccc3C)CC2)cc1 | -6.42%
CN(C)c1ncc(/C=C2/C(=O)NC(=S)N(C3CCCCC3)C2=O)cn1 | 1.75%
CCOc1ccc(CCNS(=O)(=O)c2ccc3c(c2)oc(=O)n3C)cc1OCC | 13.6%

SMILES | inhibition
c1ccc(CN2CCc3[nH]c4ccccc4c3C2)cc1 | -5.69%
CC(C)CC(=O)N1CCN(C(=O)c2cccc(F)c2)CC1 | -7.36%
COc1ccc(OCC(O)CN(C)C(=O)/C=C/c2cccc([N+](=O)[O-])c2)cc1 (stereo unspecified) | -4.1%
COc1ccc(/C=C/c2nc3sc4c(c3c(=O)o2)CCC4)cc1 | -1.87%
O=c1oc(/C=C/c2ccccc2)nc2sc3c(c12)CCC3 | 70.5%
CCc1ccccc1OCC(=O)OCC(=O)N1CC(=O)Nc2ccccc21 | -5.84%
CS(=O)(=O)N(CC(=O)NCc1ccc2c(c1)OCO2)C1CCCCC1 | -13.6%
Oc1ccccc1C=NN1CCCCCC1 | -3.73%
CCN(CC)c1ccc(/C=N/N2C(=O)c3ccccc3C2=O)c(O)c1 | 19.7%
O=C1c2ccccc2C(=O)N1/N=C/c1ccc(O)c(O)c1 | 29.1%
COc1cccc(/C=N/N2CCOCC2)c1O | 2.44%
CCN(CC)c1ccc(/C=N/N2CCOCC2)c(O)c1 | -1.22%
Oc1cccc(/C=N/N2CCCCC2)c1O | -5.32%
CCC(=O)C1CCCN(C(=O)CCc2nnc(C3(c4ccc(Cl)cc4)CCC3)o2)C1 (stereo unspecified) | 8.39%
CCC(C)(C(=O)NC1CCCC1)N(C(=O)c1ccccn1)c1ccc(C)cc1 (stereo unspecified) | 5.82%
CC(=O)Nc1cccc(C(=O)OCC(=O)NNC(=O)c2cccs2)c1 | -1.93%
Cc1ccc(C2(C)NC(=O)N(CC(=O)Nc3nc(-c4ccccn4)cs3)C2=O)cc1 (stereo unspecified) | 0.48%
COc1ccccc1OCC(=O)NCC(C)NC(=O)COc1ccccc1OC (stereo unspecified) | 5.26%
COc1ccc(-c2cn(-c3ccc(C)cc3)c(=O)n2CC(=O)Nc2cccc(F)c2)cc1 | 7.83%
CCOc1cccc2sc(N(CCCN(C)C)C(=O)Cc3ccccc3)nc12 | 3.08%
CCc1c(C)sc(NC(=O)OC)c1C(=O)N1CCOCC1 | -5.04%
CCc1c(C)sc(NC(=O)OC)c1C(N)=O | -10.3%
OC(COCc1ccccc1)CN1CCCC1 (stereo unspecified) | 1.73%
COc1ccc2oc(C(=O)c3ccccc3)c(NC(=O)CN3CCN(C)CC3)c2c1 | 1.78% and 5.75%
